# ZTA counter – ZTA (EBV) inhibition in EBNA-1 counter-screen; P03206; ZTA-DNA binding, fluorescence polarization; inhibition, % at 11 µM; 320,000 tested, 0.15% active; in the data active means inhibition above about 33%
# Target sequence (P03206 whole entry, looked up): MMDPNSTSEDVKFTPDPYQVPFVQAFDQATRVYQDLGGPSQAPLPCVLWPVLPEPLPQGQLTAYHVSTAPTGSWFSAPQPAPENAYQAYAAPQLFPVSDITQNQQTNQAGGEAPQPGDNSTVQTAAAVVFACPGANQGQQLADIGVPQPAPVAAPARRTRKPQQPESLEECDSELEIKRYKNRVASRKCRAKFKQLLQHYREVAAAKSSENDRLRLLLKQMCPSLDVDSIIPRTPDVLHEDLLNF
# PAFAH1B2 FP inh – inhibitors of human PAFAH1B2; recombinant PAFAH1B2, FP-rhodamine activity probe, fluorescence polarization; inhibition, % at 3.39 µM; P68402; AID 492953; 340,000 tested, 1.2% active;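 active means inhibition above the mean of all tested compounds plus 3 SD, cut at about 24% in these data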;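 further: 0% = enzyme with DMSO and 100% = wells lacking PAFAH1B2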
# Target sequence (P68402 whole entry, looked up): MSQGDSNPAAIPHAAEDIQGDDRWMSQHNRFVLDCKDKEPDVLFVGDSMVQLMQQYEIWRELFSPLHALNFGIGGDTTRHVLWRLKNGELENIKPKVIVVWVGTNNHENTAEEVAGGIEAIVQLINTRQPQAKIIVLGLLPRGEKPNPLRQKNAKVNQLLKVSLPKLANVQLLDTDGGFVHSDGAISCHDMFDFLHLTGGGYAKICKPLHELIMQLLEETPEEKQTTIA
# EBNA-1 inhibitor – blocks EBNA-1 binding to DNA; EBNA-1 DNA binding, fluorescence polarization; 300,000 tested, 0.34% active; inhibition, % at 14.8 µM; AID 1950; in the data active means inhibition above about 28%
# PAFAH1B3 inh – PAFAH1B3 (human) inhibition | Q15102 | AID 492972 | 340,000 tested, 0.28% active | inhibition, % at 3.39 µM | recombinant PAFAH1B3, FP-rhodamine probe, fluorescence polarization;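 active means inhibition above the screen-wide average of all tested compounds plus 3 SD, cut at about 25% in these data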;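 further: 0% = enzyme with DMSO only and 100% = wells lacking PAFAH1B3 protein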
# PAFAH2 FP inh – inhibitors of human PAFAH2; 340,000 tested, 0.99% active; Q99487; recombinant PAFAH2, FP-rhodamine activity probe, fluorescence polarization; inhibition, % at 3.39 µM; AID 492956;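 active means inhibition above the mean over all tested compounds plus 3 SD, cut at about 30% in these data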;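 further: inhibitors block probe labeling of enzyme so polarization drops; 0% = enzyme with DMSO and 100% = wells lacking PAFAH2 protein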
# rCAG RNA binder – binds r(CAG) RNA repeats; r(CAG) RNA repeat, TO-PRO-1 dye displacement fluorescence; inhibition, % at 3 µM; AID 651821; 370,000 tested, 1.3% active;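 active means inhibition above the plate cutoff, the mean of all test compounds on that plate plus 3 SD, cut at about 35% in these data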;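 further: 0% = DMSO alone and 100% = 100 µM mitoxantrone as full dye displacement; higher means more dye released from RNA so lower well fluorescence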
# PAFAH2 FP conf – confirmation of human PAFAH2 inhibitors. shares compounds with PAFAH2 FP inh. recombinant PAFAH2, FP-rhodamine activity probe, fluorescence polarization. inhibition, % at 3.39 µM. 2,300 tested, 65% active. AID 493030;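 active means mean inhibition over three repeats above a set limit taken from the earlier primary screen, cut at about 30% in these data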;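 further: inhibitor blocks binding of rhodamine activity probe so polarization falls; 0% = enzyme with DMSO and 100% = wells lacking PAFAH2 protein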
# * marks the source's active call; other numbers are inactive results; . = no result given. Hits are enriched below; roughly 2.9% of the tested compounds scored in any of these assays.
SMILES,ZTA counter,PAFAH1B2 FP inh,EBNA-1 inhibitor,PAFAH1B3 inh,PAFAH2 FP inh,rCAG RNA binder,PAFAH2 FP conf
Cc1c(C(=O)OCC(=O)NCC2CCCO2)oc2ccccc12 (stereo unspecified),.,8,.,14,6,3,.
Cn1c2ccccc2n2c(=O)c(Cl)c(-c3ccccc3)c(C#N)c12,-5,5,8,12,39*,4,24
O=C(COC(=O)c1cccs1)Nc1ccc(Cl)cn1,.,3,.,10,67*,4,73*
O=Cc1ccc(C(=O)OCC(=O)NCCC2=CCCCC2)cc1,2,-2,2,1,23,-4,.
O=c1oc(/C=C/c2ccc([N+](=O)[O-])s2)nc2ccccc12,25,7,-9,-2,19,.,.
Nc1cc(C(F)(F)F)ccc1NCCc1ccccn1,-12,6,-28,5,64*,-5,52*
COc1cccc(CNC(=O)COC(=O)c2cccc(S(=O)(=O)N3CCN(C(C)=O)CC3)c2)c1,9,3,.,3,17,0,.
Cc1cc([N+](=O)[O-])nn1Cc1noc(C(=O)NCCc2ccccn2)n1,1,-1,3,-7,2,-2,.
O=C(Oc1ccc(Br)cc1C(=S)N1CCOCC1)c1ccc(F)cc1,-7,2,-1,9,13,.,.
Cc1c(NS(=O)(=O)c2cccc(C(=O)OCC(=O)N(C)C3CCCCC3)c2)c(=O)n(-c2ccccc2)n1C,-8,2,1,2,34*,-7,21
COc1ccc(-c2nnc(SCC(=O)Nc3ccc4cn[nH]c4c3)n2Cc2ccco2)cc1,.,.,.,.,.,6,.
Cc1cc(C(=O)OCC(=O)NC2CCCCC2)c(C)o1,10,0,8,-5,84*,-7,63*
Cc1ccc(-c2c(C#N)c(N)n3c(nc4ccccc43)c2C#N)cc1,12,5,-5,5,46*,21,34*
COc1ccccc1NC(=O)CC1Nc2ccccc2NC1=O (stereo unspecified),4,5,4,9,86*,19,-1
CCn1c(=O)n(CC(=O)N2CCCN(Cc3ccccc3)CC2)c(=O)c2ccccc21,.,.,.,.,.,0,.
COc1ccc(/C=C/C(=O)OCC(=O)NC2CCCC2)cc1OC,.,2,.,16,83*,1,78*
CCOc1ncccc1C(=O)OCC(=O)Nc1cccc(C(C)=O)c1,-2,6,10,9,62*,1,55*
COc1ccccc1CNC(=O)COC(=O)/C=C/c1ccc2c(c1)OCO2,.,2,.,-1,39*,1,43*
COc1ccc(S(=O)(=O)N2CCOCC2)cc1NC(=O)Cc1c(Cl)cccc1Cl,-3,-1,-3,-3,49*,7,45*
CC(=O)c1c(C)[nH]c(C(=O)OCC(=O)Nc2ccc3c(c2)OCCO3)c1C,.,4,.,5,35*,1,20
COc1ccc(C(=O)Oc2ccc(Br)cc2C(=S)N2CCOCC2)cc1,-16,2,-9,8,52*,-1,36*
CCN1C(=O)c2ccc(-c3nc4ccccc4c(=O)o3)cc2C1=O,9,2,-5,11,35*,1,63*
CCN(CC)S(=O)(=O)c1ccc(/C=C/C(=O)OCC(=O)Nc2cccc3ccccc23)cc1,14,-1,-4,-7,53*,3,62*
O=C(COC(=O)/C=C/c1ccc(C(F)(F)F)cc1)NCC1CCCCC1,-13,3,-12,2,30*,-7,22
COC(=O)c1ccc(Cn2ccc3ccc(-c4ccc5ccn(C(=O)c6ccc(C)cc6)c5c4)cc32)cc1,.,.,.,.,.,14,.
SMILES,ZTA counter,PAFAH1B2 FP inh,EBNA-1 inhibitor,PAFAH1B3 inh,PAFAH2 FP inh,rCAG RNA binder,PAFAH2 FP conf
NC(=O)C1CC(=O)N(c2ccc(OCC(=O)N3CCCC3)cc2)C1 (stereo unspecified),.,2,.,6,57*,1,48*
O=C(COC(=O)c1cccc(OC(F)F)c1)NC1CCCC1,9,0,-4,7,52*,0,40*
O=C(COC(=O)c1ccccc1)Nc1cc(S(=O)(=O)N2CCCCCC2)ccc1Cl,4,3,.,8,30*,2,16
Cc1ccc(C(=O)OCC(=O)NCCNC(=O)COC(=O)c2ccc(C)o2)o1,0,5,-17,8,-1,0,.
CCCCCCCCCCCCCCCC[n+]1ccc(C(N)=O)cc1,-8,0,-4,-1,9,9,.
CCCCOc1ccc(C(=O)NC2CCCCN(Cc3cccc(Cl)c3)C2=O)cc1 (stereo unspecified),.,.,.,.,.,5,.
Cc1ccc(NC(=O)COC(=O)c2ccc(NC(=O)CC#N)cc2)cc1S(=O)(=O)N1CCOCC1,.,-13,.,-28,57*,21,64*
CCCC(C)NC(=O)COC(=O)c1ccccc1SCC(=O)NC(C)CCC (stereo unspecified),0,1,-1,2,39*,-4,43*
CCN1C(=O)/C(=C\C=C\c2ccccc2[N+](=O)[O-])SC1=S,.,7,.,15,12,3,.
COc1ccc(C(=O)OCC(=O)NCC2CCCCC2)cc1F,.,3,.,1,85*,-7,72*
CC(=O)Oc1ccc(-c2nc3ccccc3c(=O)o2)cc1,-21,3,-1,11,19,1,.
CCOC(=O)c1c(C)[nH]c(C(=O)N(C)CC(=O)Nc2ccc(OC)cc2)c1C,10,4,.,6,10,-1,.
CCOC(=O)c1c(CC(C)C)csc1NC(C)=O,7,5,3,-2,5,-5,.
COC(=O)C[C@@H]1C=C[C@H](NC(=O)Nc2ccc(F)cc2)[C@@H](CO)O1,.,.,.,.,.,2,.
Cc1cc(OCCn2nc(C(=O)O)c3ccccc3c2=O)ccc1C(C)C,.,8,.,-4,-7,1,.
Nc1ccc(C(=O)OCc2nc3c(ccc4ccccc43)[nH]2)cc1,-26,4,3,11,80*,2,82*
Cc1cc2nc(-c3ccc(Cl)cc3)c(Cc3cccc(Cl)c3)n2c(C)c1Br,.,.,.,.,.,25,.
CCOC(=O)c1cc(C(=O)OCC)c(=O)[nH]c1C,-8,0,-3,8,-2,1,.
CCOC(=O)[C@]12CCCCC/C=C\1N(Cc1ccc(OC)cc1)C(=O)[C@H]2CC(=O)NCc1ccccc1,.,.,.,.,.,4,.
COC(=O)[C@]12C[C@H](CC(=O)NCc3cccc(C(F)(F)F)c3)C(=O)N(Cc3ccco3)C1=C[C@H](C(C)(C)C)O[C@@H]2C,.,.,.,.,.,-1,.
Cc1ccc(NS(=O)(=O)c2cc(C(=O)Nc3cccc([N+](=O)[O-])c3)ccc2C)cc1,8,-6,0,-13,-14,22,.
CCC(=O)NC1=C(C#N)C2(CCCC2)Cc2ccccc21,11,19,-2,6,2,-4,.
COc1cccc(NC(=O)Nc2nnc(Cc3ccc(F)cc3)s2)c1,-7,1,-5,4,-4,8,.
